According to paper PMC5700166:
Positions count from the first letter of the chain named.

Columns and labels:
Test in all cases: protein-binding microarray (PBM); PBM: ~300 nM protein, 6 mM HEPES pH 7.8, 80 mM KCl, 0.5 mM EDTA, 0.5 mM EGTA, 6% glycerol, 35 ng/ul poly-dIdC, 1% milk, 1 h, room temperature; Ap Aiptasia and Nv Nematostella (sea anemones) / Co Capsaspora / Aq Amphimedon (sponge) / Dm Drosophila / Hu human; RHD is the Rel homology domain; high values mean tight binding
Settings in all cases: dsDNA, one strand shown
GST-Ap-NF-kB RHD = target: T1, GST-Ap-NF-kB RHD (Exaiptasia pallida (Aiptasia), UniProt A0A913YAJ5 2-422)
T1 sequence: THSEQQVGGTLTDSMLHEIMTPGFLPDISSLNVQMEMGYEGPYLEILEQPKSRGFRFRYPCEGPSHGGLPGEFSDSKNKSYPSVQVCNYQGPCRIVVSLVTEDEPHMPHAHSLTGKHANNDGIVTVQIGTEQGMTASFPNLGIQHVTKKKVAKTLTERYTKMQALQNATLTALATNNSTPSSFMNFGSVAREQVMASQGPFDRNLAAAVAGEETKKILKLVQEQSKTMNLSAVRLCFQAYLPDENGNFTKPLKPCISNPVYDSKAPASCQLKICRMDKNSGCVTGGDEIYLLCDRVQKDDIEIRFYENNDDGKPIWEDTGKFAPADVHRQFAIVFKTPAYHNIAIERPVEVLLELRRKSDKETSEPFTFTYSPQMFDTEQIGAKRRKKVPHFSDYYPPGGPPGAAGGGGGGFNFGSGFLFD

[1] = target: T2, GST-Nv-NF-kB (Cys allele) (Nematostella vectensis, UniProt E5G601 2-411)
T2 sequence: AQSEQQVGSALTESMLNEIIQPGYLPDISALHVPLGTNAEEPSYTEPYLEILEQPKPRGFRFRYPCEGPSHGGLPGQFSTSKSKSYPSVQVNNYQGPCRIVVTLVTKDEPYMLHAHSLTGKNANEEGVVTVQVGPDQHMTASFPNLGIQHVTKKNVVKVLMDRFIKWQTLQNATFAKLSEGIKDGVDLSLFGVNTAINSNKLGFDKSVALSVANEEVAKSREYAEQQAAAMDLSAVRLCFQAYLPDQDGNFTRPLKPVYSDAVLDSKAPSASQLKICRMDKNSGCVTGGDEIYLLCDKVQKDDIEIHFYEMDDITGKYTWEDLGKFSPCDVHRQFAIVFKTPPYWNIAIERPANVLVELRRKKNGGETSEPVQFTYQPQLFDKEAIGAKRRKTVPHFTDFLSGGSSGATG

[2] = target: T3, GST-Nv-NF-kB (Ser allele) (Nematostella vectensis, UniProt A7UNT2 2-411)
T3 sequence: T2 sequence with Q21R, C66S, S207N, E215Q, V217A, E225K, A268E, D399E

GST-Co-NF-kB = target: T4, GST-Co-NF-kB (Capsaspora owczarzaki, UniProt F1ARL5 200-546)
T4 sequence: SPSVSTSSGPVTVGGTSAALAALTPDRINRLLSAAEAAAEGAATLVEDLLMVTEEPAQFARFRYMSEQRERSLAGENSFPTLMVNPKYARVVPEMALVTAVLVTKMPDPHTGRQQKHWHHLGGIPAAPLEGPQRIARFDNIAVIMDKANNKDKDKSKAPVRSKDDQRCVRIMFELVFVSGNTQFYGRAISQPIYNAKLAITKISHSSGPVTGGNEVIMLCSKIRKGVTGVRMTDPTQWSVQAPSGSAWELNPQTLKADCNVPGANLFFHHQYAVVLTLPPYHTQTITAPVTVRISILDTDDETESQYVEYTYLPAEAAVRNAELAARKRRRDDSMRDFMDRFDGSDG

GST-Dm-Relish = target: T5, GST-Dm-Relish (Drosophila melanogaster, UniProt Q94527 99-473)
T5 sequence: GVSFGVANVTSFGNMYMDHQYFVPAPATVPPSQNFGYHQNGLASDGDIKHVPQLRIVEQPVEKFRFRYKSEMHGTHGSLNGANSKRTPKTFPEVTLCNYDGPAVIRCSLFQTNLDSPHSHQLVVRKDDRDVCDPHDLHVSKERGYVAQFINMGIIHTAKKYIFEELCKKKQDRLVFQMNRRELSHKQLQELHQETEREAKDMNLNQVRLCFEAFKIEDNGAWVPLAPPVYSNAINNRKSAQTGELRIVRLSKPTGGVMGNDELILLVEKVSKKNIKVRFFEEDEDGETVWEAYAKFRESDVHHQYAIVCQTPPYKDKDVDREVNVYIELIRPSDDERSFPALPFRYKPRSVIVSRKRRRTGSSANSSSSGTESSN

GST-Aq-NF-kB = target: T6, GST-Aq-NF-kB (Amphimedon queenslandica, UniProt A9Y5G7 2-389)
T6 sequence: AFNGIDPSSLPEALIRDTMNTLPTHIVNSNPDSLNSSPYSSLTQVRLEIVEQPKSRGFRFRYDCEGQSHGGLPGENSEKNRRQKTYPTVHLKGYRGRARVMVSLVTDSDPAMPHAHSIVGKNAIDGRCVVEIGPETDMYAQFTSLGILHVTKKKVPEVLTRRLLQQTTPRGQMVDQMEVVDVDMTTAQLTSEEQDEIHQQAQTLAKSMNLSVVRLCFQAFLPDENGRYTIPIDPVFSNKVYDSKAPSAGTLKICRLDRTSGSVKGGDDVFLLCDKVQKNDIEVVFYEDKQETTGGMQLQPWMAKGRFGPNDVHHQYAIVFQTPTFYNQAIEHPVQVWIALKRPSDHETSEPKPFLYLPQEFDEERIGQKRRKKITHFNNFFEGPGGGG

GST-Hu-p50 = GST-Hu-p50 (Homo sapiens, UniProt P19838 7-356)
GST-Hu-p50, sequence (P19838 7-356): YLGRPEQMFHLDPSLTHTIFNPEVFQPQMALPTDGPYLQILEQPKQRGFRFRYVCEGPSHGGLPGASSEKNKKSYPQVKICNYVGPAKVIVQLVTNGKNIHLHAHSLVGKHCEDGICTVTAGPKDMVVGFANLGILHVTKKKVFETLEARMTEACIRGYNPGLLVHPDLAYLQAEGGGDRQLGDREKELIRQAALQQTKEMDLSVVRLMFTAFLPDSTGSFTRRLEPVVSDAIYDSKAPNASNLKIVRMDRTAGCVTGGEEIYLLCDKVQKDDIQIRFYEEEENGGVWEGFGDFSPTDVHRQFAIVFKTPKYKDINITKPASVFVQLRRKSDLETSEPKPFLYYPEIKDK

| Sequence | binding signal (GST-Ap-NF-kB RHD) [z-score] | binding signal [1] [z-score] | binding signal [2] [z-score] | binding signal (GST-Co-NF-kB) [z-score] | binding signal (GST-Dm-Relish) [z-score] | binding signal (GST-Aq-NF-kB) [z-score] | binding signal (GST-Hu-p50) [z-score] |
| --- | --- | --- | --- | --- | --- | --- | --- |
| CCGATTAACATCAGGGGATTTACTGATGTTAATCGGGTCTTGATTCGCTTGACGCTGCTG | 8.92 | 9.25 | 10.4 | 3.45 | 10.5 | 7.83 | 7.61 |
| CCGATTAACATCAAGCATTCCCCTGATGTTAATCGGGTCTTGATTCGCTTGACGCTGCTG | 6.61 | 7.73 | 8.37 | 5.48 | 4.42 | 5.38 | 5.38 |
| CCGATTAACATCAGGGCAACCCCTGATGTTAATCGGGTCTTGATTCGCTTGACGCTGCTG | 3.77 | 2.55 | 1.13 | 1.28 | 4.15 | 5.95 | 3.08 |
| CCGATTAACATCAGGGAAAAGTATGATGTTAATCGGGTCTTGATTCGCTTGACGCTGCTG | 3.35 | 4.5 | 6.25 | 4.73 | 1.56 | 3.86 | 2.97 |
| CCGATTAACATCAAGGGAATTTATGATGTTAATCGGGTCTTGATTCGCTTGACGCTGCTG | 4.54 | 7.59 | 7.58 | 3.54 | 4.78 | 5.69 | 5.62 |
| CCGATTAACATCAAACTACCCCCTGATGTTAATCGGGTCTTGATTCGCTTGACGCTGCTG | 5.45 | 4.01 | 4.35 | 5.82 | 2.49 | 4.3 | 4.12 |
| CCGATTAACATCAAGGGGGGATGTGATGTTAATCGGGTCTTGATTCGCTTGACGCTGCTG | 5.69 | 4.01 | 5.38 | 4.75 | 4.07 | 4.34 | 4.32 |
| CCGATTAACATCAGGCAAACCCCTGATGTTAATCGGGTCTTGATTCGCTTGACGCTGCTG | 3.13 | 2.8 | 1.51 | 1.49 | 3.13 | 4.85 | 3.63 |
| CCGATTAACATCAGGGGGATCCATGATGTTAATCGGGTCTTGATTCGCTTGACGCTGCTG | 7.42 | 5.12 | 6.25 | 4.25 | 7.45 | 5.46 | 5.74 |
| CCGATTAACATCAGGGAATTGCATGATGTTAATCGGGTCTTGATTCGCTTGACGCTGCTG | 2.48 | 4.23 | 4.1 | 2.6 | 1.11 | 3.49 | 3.1 |
| CCGATTAACATCAAAACATTCCCTGATGTTAATCGGGTCTTGATTCGCTTGACGCTGCTG | 3.1 | 5.46 | 4.94 | 4.18 | 3.87 | 6.04 | 3.88 |
| CCGATTAACATCAGGGAAACCCCTGATGTTAATCGGGTCTTGATTCGCTTGACGCTGCTG | 10.6 | 11.4 | 9.7 | 5.51 | 9.95 | 10 | 6.82 |
| CCGATTAACATCAATTCCCACCCTGATGTTAATCGGGTCTTGATTCGCTTGACGCTGCTG | 2.43 | 2.6 | 2.72 | 3.21 | 2.33 | 2.03 | 2.02 |
| CCGATTAACATCAAATTTCCCCGTGATGTTAATCGGGTCTTGATTCGCTTGACGCTGCTG | 8.33 | 9.6 | 11.4 | 9.87 | 7.13 | 7.38 | 6.52 |
| CCGATTAACATCAATAATTCCCCTGATGTTAATCGGGTCTTGATTCGCTTGACGCTGCTG | 8.52 | 10.6 | 11.8 | 8.63 | 7.98 | 7.59 | 6.96 |
| CCGATTAACATCAGGGAGATCCCTGATGTTAATCGGGTCTTGATTCGCTTGACGCTGCTG | 7.41 | 8.14 | 4.37 | 1.54 | 7.36 | 8.85 | 4.68 |
| CCGATTAACATCAGGGGAGTTTATGATGTTAATCGGGTCTTGATTCGCTTGACGCTGCTG | 8.25 | 6.72 | 7.68 | 4.75 | 6.12 | 6.08 | 5.95 |
| CCGATTAACATCACGGGGGAATATGATGTTAATCGGGTCTTGATTCGCTTGACGCTGCTG | 8.53 | 7.14 | 7.03 | 10.6 | 4.66 | 5.84 | 6.21 |
| CCGATTAACATCAGGGGATTCTATGATGTTAATCGGGTCTTGATTCGCTTGACGCTGCTG | 8.9 | 9.25 | 11.1 | 3.26 | 7.72 | 6.2 | 6.98 |
| CCGATTAACATCATAAATCCCCATGATGTTAATCGGGTCTTGATTCGCTTGACGCTGCTG | 6.78 | 7.56 | 9.37 | 3.91 | 7.13 | 5.14 | 7.11 |
| CCGATTAACATCAGACTTTCCCATGATGTTAATCGGGTCTTGATTCGCTTGACGCTGCTG | 3 | 4.28 | 3.69 | 2.74 | 1.53 | 4.28 | 3.45 |
| CCGATTAACATCAAAAAAATCCCTGATGTTAATCGGGTCTTGATTCGCTTGACGCTGCTG | 6.44 | 7.72 | 6.74 | 2.41 | 8.77 | 7.45 | 5.87 |
| CCGATTAACATCAGGGAGTCCCCTGATGTTAATCGGGTCTTGATTCGCTTGACGCTGCTG | 10.9 | 8.88 | 7.04 | 4.05 | 10.7 | 9.35 | 6.52 |
| CCGATTAACATCAAATACCCCCATGATGTTAATCGGGTCTTGATTCGCTTGACGCTGCTG | 6.79 | 4.49 | 4.86 | 5.57 | 3.98 | 4.48 | 5.11 |
| CCGATTAACATCAAATTTCCCAGTGATGTTAATCGGGTCTTGATTCGCTTGACGCTGCTG | 2.47 | 3.48 | 3.63 | 4.39 | 2.71 | 3.48 | 3.07 |
